Reference: the supplement of paper PMC9694430

Columns and labels:
Assay in all cases: thermal shift delta Tm vs DMSO control; higher = stronger stabilization (binding)
Settings in all cases: 12.5 µM; protein concentration 2 µM
LOC_OS01G01410-cb001 = system: LOC_OS01G01410-cb001
Procedure, shortened: (§1)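 Rice kinase domain constructs, made in E. coli and purified, were placed in 96-well plates at 2 μM in 19.5 μl of 100 mM potassium phosphate pH 7.5, 150 mM NaCl, 10% glycerol and 5 × SYPRO Orange, with compound in DMSO. A temperature ramp from 25°C to 95°C at 0.05°C/s was used for differential scanning fluorimetry. The melting temperature shift is a triplicate mean compared with DMSO-only protein, derived from Boltzmann fits.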

LOC_OS01G02750-cb003 = system: LOC_OS01G02750-cb003
Procedure, shortened: as §1

LOC_OS01G10900-cb004 = system: LOC_OS01G10900-cb004
Procedure, shortened: as §1

LOC_OS01G13800-cb001 = system: LOC_OS01G13800-cb001
Procedure, shortened: as §1

LOC_OS01G14860-cb001 = system: LOC_OS01G14860-cb001
Procedure, shortened: as §1

LOC_OS01G21960-cb002 = system: LOC_OS01G21960-cb002
Procedure, shortened: as §1

LOC_OS01G39600-cb002 = system: LOC_OS01G39600-cb002
Procedure, shortened: as §1

LOC_OS01G48390-cb002 = system: LOC_OS01G48390-cb002
Procedure, shortened: as §1

LOC_OS01G51400-cb002 = system: LOC_OS01G51400-cb002
Procedure, shortened: as §1

LOC_OS01G52050-cb004 = system: T1, LOC_OS01G52050-cb004
T1 sequence (whole entry): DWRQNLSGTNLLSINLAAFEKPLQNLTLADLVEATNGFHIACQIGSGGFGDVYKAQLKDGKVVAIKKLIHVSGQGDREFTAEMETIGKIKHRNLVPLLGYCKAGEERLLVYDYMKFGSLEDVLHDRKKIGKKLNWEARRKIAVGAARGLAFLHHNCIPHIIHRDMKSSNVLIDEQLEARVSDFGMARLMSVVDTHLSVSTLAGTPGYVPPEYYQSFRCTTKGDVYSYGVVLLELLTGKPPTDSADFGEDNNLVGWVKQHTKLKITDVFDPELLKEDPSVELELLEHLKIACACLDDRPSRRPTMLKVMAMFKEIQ
Procedure, shortened: as §1

LOC_OS01G57100-cb003 = system: LOC_OS01G57100-cb003
Procedure, shortened: as §1

LOC_OS01G60330-cb001 = system: LOC_OS01G60330-cb001
Procedure, shortened: as §1

LOC_OS01G60700-cb002 = system: LOC_OS01G60700-cb002
Procedure, shortened: as §1

LOC_OS01G63280-cb003 = system: LOC_OS01G63280-cb003
Procedure, shortened: as §1

LOC_OS01G67340-cb003 = system: LOC_OS01G67340-cb003
Procedure, shortened: as §1

LOC_OS01G70970-cb002 = system: LOC_OS01G70970-cb002
Procedure, shortened: as §1

LOC_OS02G07810-cb001 = system: LOC_OS02G07810-cb001
Procedure, shortened: as §1

LOC_OS02G08530-cb003 = system: LOC_OS02G08530-cb003
Procedure, shortened: as §1

LOC_OS02G14120-cb001 = system: LOC_OS02G14120-cb001
Procedure, shortened: as §1

LOC_OS02G17970-cb001 = system: LOC_OS02G17970-cb001
Procedure, shortened: as §1
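Further: purified Escherichia coli-expressed rice kinase domain construct.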

| Compound | thermal shift delta Tm (LOC_OS01G01410-cb001) | thermal shift delta Tm (LOC_OS01G02750-cb003) | thermal shift delta Tm (LOC_OS01G10900-cb004) | thermal shift delta Tm (LOC_OS01G13800-cb001) | thermal shift delta Tm (LOC_OS01G14860-cb001) | thermal shift delta Tm (LOC_OS01G21960-cb002) | thermal shift delta Tm (LOC_OS01G39600-cb002) | thermal shift delta Tm (LOC_OS01G48390-cb002) | thermal shift delta Tm (LOC_OS01G51400-cb002) | thermal shift delta Tm (LOC_OS01G52050-cb004) | thermal shift delta Tm (LOC_OS01G57100-cb003) | thermal shift delta Tm (LOC_OS01G60330-cb001) | thermal shift delta Tm (LOC_OS01G60700-cb002) | thermal shift delta Tm (LOC_OS01G63280-cb003) | thermal shift delta Tm (LOC_OS01G67340-cb003) | thermal shift delta Tm (LOC_OS01G70970-cb002) | thermal shift delta Tm (LOC_OS02G07810-cb001) | thermal shift delta Tm (LOC_OS02G08530-cb003) | thermal shift delta Tm (LOC_OS02G14120-cb001) | thermal shift delta Tm (LOC_OS02G17970-cb001) |
| --- | --- | --- | --- | --- | --- | --- | --- | --- | --- | --- | --- | --- | --- | --- | --- | --- | --- | --- | --- | --- |
| CNC(=O)c1cccc(-c2ccc3c(N4CCOC[C@@H]4C)nc(N4CCOC[C@@H]4C)nc3n2)c1 [Vistusertib (AZD2014)] | 0.53 °C | 0.19 °C | 0.09 °C | 0.05 °C | -0.13 °C | 0.23 °C | -0.58 °C | 0.24 °C | 0.26 °C | -0.25 °C | 0.66 °C | 0.59 °C | 0.1 °C | 0.16 °C | 0.54 °C | 0.23 °C | 0.11 °C | 1.58 °C | 0 °C | -0.08 °C |
| N[C@@H]1CCCN(c2c(/C=C3\SC(=O)NC3=O)cccc2-c2ccccc2)C1 | 0.41 °C | 0.59 °C | 0.27 °C | -0.81 °C | 0.66 °C | 0.65 °C | 0.1 °C | 0.27 °C | 0 °C | -0.01 °C | 0.49 °C | -0.07 °C | 0.8 °C | -0.31 °C | -0.25 °C | 0.19 °C | 0.55 °C | 0.62 °C | -0.31 °C | -0.03 °C |
| CC(C)S(=O)(=O)c1ccc2nccc(Nc3ccc4scnc4c3)c2c1 | 0.88 °C | 1.53 °C | 0.44 °C | 0.78 °C | 0.59 °C | 0.58 °C | 0.91 °C | 2.39 °C | 0.31 °C | 3.11 °C | 1.27 °C | 0.31 °C | 0.69 °C | 0.17 °C | 0.82 °C | 0.33 °C | -0.59 °C | 1.18 °C | 1.58 °C | 1.42 °C |
| CC(C)NC[C@@H](C(=O)N1CCN(c2ncnc3c2[C@H](C)C[C@H]3O)CC1)c1ccc(Cl)cc1 [Ipatasertib (GDC-0068)] | 0.15 °C | 0.42 °C | 0.03 °C | 0.07 °C | 0.06 °C | 0.43 °C | 0.77 °C | -0.11 °C | 0.32 °C | 0.26 °C | 0.44 °C | 0.84 °C | 1.12 °C | 0.25 °C | 0.25 °C | 0.4 °C | 0.82 °C | 0.31 °C | -0.01 °C | 0.06 °C |
| Nc1ncc(-c2ccnc(Nc3ccncc3)n2)c(CC2CC2)n1 | 0.71 °C | 1.52 °C | 1.79 °C | 0.81 °C | 2.55 °C | 0.87 °C | 0.29 °C | 0.57 °C | 0.15 °C | 0.96 °C | 0.51 °C | 1.45 °C | 1.53 °C | 0.58 °C | 0.33 °C | 0.37 °C | 0.77 °C | 0.52 °C | 3.13 °C | 2.16 °C |
| O=C(Nc1cc(C(F)(F)F)cc(C(F)(F)F)c1)c1cc(Cl)ccc1O | 1.21 °C | 2.23 °C | 0.29 °C | 1.37 °C | 1.05 °C | 1.13 °C | 3.34 °C | 1.1 °C | 0.99 °C | 1.75 °C | 1.44 °C | 1.34 °C | 2.1 °C | 1.28 °C | 0.01 °C | 0.57 °C | 2.75 °C | 1.42 °C | 0.39 °C | 2.43 °C |
| C[C@H]1[C@H](C)CC[C@]2(C(=O)O)CC[C@]3(C)C(=CC[C@@H]4[C@@]5(C)C[C@@H](O)[C@H](O)[C@@](C)(CO)[C@@H]5CC[C@]43C)[C@H]12 [Asiatic Acid] | 0.45 °C | -0.18 °C | 0.15 °C | 1.17 °C | 0.23 °C | 0.75 °C | 0.1 °C | 0.45 °C | 0.17 °C | 0.2 °C | 2.35 °C | 0.45 °C | 0.54 °C | -0.01 °C | 0.72 °C | 0.06 °C | 0.83 °C | 0.74 °C | 0.58 °C | 0.33 °C |
| Cc1c(CN2CCN(C(=O)[C@H](C)O)CC2)sc2c(N3CCOCC3)nc(-c3cnc(N)nc3)nc12 [Apitolisib (GDC-0980, RG7422)] | 0.32 °C | 0.18 °C | 0.13 °C | 0.56 °C | 0.1 °C | 0.49 °C | 0.16 °C | 0.64 °C | 0.53 °C | 0.42 °C | 0.9 °C | 0.98 °C | 0.46 °C | 0.4 °C | 0.25 °C | 0.37 °C | 1.43 °C | 1.01 °C | 0.42 °C | 1.03 °C |
| Cc1cc(C(=O)Nc2nc3cccc(Cl)c3n2[C@@H]2CCCCN(C(=O)/C=C/CN(C)C)C2)ccn1 [Nazartinib (EGF816, NVS-816)] | 1.02 °C | 1.36 °C | 1.4 °C | 0.82 °C | 1.27 °C | 1.25 °C | 0.83 °C | 0.78 °C | 0.04 °C | 0.96 °C | 1.05 °C | 1.72 °C | 1.17 °C | 0.35 °C | 1.06 °C | 0.93 °C | 0.98 °C | 2.18 °C | 1.69 °C | 1.28 °C |
| COc1cc2c(c(OC)c1OC)-c1c(cc3c(c1OC)OCO3)CC(C)C(C)C2 (stereo not given) [Schisandrin B (Sch B)] | 0.01 °C | -0.07 °C | 0.21 °C | -0.06 °C | 0.19 °C | 0.19 °C | -3.57 °C | 0.18 °C | 0.24 °C | -0.05 °C | 0.61 °C | 0.33 °C | 0.75 °C | 0.34 °C | -0.14 °C | 0.46 °C | 0.64 °C | 0.6 °C | 0.07 °C | 0.95 °C |
| CO[C@@H](C(=O)N1Cc2[nH]nc(NC(=O)c3ccc(N4CCN(C)CC4)cc3)c2C1)c1ccccc1 | 3 °C | 1.69 °C | 6.13 °C | -0.31 °C | 0.54 °C | 0.38 °C | 1.14 °C | 3.55 °C | 0.01 °C | 0.36 °C | 0.28 °C | 1.12 °C | 0.4 °C | 0.57 °C | -0.26 °C | 1.38 °C | 0.65 °C | 0.25 °C | 9.66 °C | 0.37 °C |
| Cc1cc(Nc2cc(N3CCN(C)CC3)nc(/C=C/c3ccccc3)n2)n[nH]1 | 2.2 °C | 1.8 °C | 1.93 °C | -0.23 °C | 2.99 °C | 2.75 °C | 2.83 °C | 2.45 °C | 0.24 °C | 3.7 °C | 0.41 °C | 9.2 °C | 0.77 °C | 0.17 °C | 0.51 °C | 3.04 °C | 0.72 °C | 2.41 °C | 7.14 °C | -0.1 °C |
